Outcome and Potency data for 28 compounds are collected here from PubChem BioAssay (NCATS).

Test [1] concerns the target Alpha-galactosidase (Coffea arabica) (UniProt Q42656). Kind of test: Counterscreen for Glucocerebrosidase Inhibitors: qHTS Assay for Coffee Bean alpha-Galactosidase at pH 4.5 (AID 957). Note: series mostly up to about 77 µM. In outline:
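Green coffee bean enzyme (2 nM final) was incubated with compounds (0.7 nM to 77 uM) and 4-methylumbelliferyl alpha-D-galactopyranoside (80 uM final) in 50 mM citric acid, 0.005% Tween-20, pH 4.5, 20 min at room temperature; AC50 from Hill fits.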

Test [2] shares this target. Kind of test: Counterscreen for Glucocerebrosidase Inhibitors: qHTS Assay for Coffee Bean alpha-Galactosidase at pH 5.9 (AID 998). In outline:
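Compounds were titrated from 0.7 nM to 77 uM against green coffee bean alpha-galactosidase (2 nM) using 80 uM fluorogenic 4-methylumbelliferyl substrate. After 20 min at room temperature, reactions were stopped at pH 10 and read by fluorescence.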

Test [3] can be described thus: Validation screen for inhibitors of Lassa infection (AID 463096; calls by dose curve; note: potency is the fitted concentration of half-maximal effect).
The nature of test [4]: Inducers of the Endoplasmic Reticulum Stress Response (ERSR) in human glioma: Validation (AID 504836). The method, boiled down:
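ERSR induction read as luciferase luminescence (Bright-Glo, 10 min at room temperature) in stably transfected human U87-MG glioma cells exposed to compounds for 16 h, using GRP78 as sensor.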

The nature of test [5]: qHTS for Inhibitors of the Functional Ribonucleoprotein Complex (vRNP) of Lassa (LASV) Arenavirus: LASV Primary Screen - GLuc reporter signal (AID 1347082; calls by dose curve; tested in HEK293 reporter line; note: series mostly up to about 57 µM; nearly all actives have a fitted effect of over 60% in size).
Test [6] can be described thus: qHTS for Inhibitors of the Functional Ribonucleoprotein Complex (vRNP) of Lassa (LASV) Arenavirus: Viability assay - alamar blue signal for LASV Primary Screen (AID 1347083; calls by dose curve; tested in HEK293 reporter line; note: series mostly up to about 57 µM; nearly all actives have a fitted effect of over 80% in size).
A short description of test [7]: qHTS for Inhibitors of the Functional Ribonucleoprotein Complex (vRNP) of Lymphocytic Choriomeningitis Arenaviruses (LCMV): Viability assay - alamar blue signal for LCMV Primary Screen (AID 1347085; calls by dose curve; tested in HEK293 reporter line; note: series mostly up to about 57 µM; nearly all actives have a fitted effect of over 80% in size).
For test [8], the target named is Nucleoprotein (Lymphocytic choriomeningitis virus (strain Armstrong)) (UniProt P09992). The test can be described thus: qHTS for Inhibitors of the Functional Ribonucleoprotein Complex (vRNP) of Lymphocytic Choriomeningitis Arenaviruses (LCMV): LCMV Primary Screen - GLuc reporter signal (AID 1347086; calls by dose curve; note: series mostly up to about 57 µM; nearly all actives have a fitted effect of over 70% in size).
Sequence of Nucleoprotein (Lymphocytic choriomeningitis virus (strain Armstrong)) (P09992 whole entry, looked up): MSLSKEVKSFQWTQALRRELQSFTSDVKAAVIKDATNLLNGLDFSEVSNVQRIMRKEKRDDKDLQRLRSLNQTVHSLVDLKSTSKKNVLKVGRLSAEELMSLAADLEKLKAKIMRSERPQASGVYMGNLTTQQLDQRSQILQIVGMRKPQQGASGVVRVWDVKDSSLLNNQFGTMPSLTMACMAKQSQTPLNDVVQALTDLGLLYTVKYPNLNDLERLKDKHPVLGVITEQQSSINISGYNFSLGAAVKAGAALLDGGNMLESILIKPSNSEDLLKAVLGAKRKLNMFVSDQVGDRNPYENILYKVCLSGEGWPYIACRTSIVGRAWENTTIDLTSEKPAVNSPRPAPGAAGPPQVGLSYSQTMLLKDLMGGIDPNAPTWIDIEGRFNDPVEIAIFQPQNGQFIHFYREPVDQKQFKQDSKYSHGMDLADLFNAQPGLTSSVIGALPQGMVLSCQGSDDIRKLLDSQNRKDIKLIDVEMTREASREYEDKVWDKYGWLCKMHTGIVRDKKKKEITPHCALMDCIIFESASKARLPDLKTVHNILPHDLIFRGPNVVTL

Values without a mark were called inactive. Records with an inconclusive call do not appear. Calls of active or inactive are those of the source. Unless noted, calls come from the whole dose curve; as a rule, active = well fitted curve in the direction sought with a large enough effect; inconclusive = small, poorly fitted or top-dose-only effect, or another doubt; inactive = no such curve, though single readings can be large; an effect the other way counts as inactive or inconclusive.

Sequence of Alpha-galactosidase (Coffea arabica) (Q42656 whole entry, looked up): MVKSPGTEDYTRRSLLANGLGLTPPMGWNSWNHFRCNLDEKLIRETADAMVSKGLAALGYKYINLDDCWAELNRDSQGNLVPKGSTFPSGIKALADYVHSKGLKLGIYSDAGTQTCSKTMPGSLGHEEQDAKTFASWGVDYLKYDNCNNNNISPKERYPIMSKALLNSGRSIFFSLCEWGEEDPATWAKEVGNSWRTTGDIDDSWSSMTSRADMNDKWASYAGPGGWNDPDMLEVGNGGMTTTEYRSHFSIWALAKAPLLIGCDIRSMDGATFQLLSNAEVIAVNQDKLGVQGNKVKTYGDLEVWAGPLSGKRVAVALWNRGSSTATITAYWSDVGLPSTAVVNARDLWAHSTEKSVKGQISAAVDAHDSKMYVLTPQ

For `NC(=O)C(=O)O`, the call in test [1], in test [2] and in test [4] was inactive. Further, the Potency entry in test [3], in test [5], in test [6], in test [7] and in test [8] was “inactive” in each case.

For `NCCSSCCN`, the result in test [1], in test [2] and in test [4] was inactive. Also, the Potency result in test [3], in test [5], in test [6], in test [7] and in test [8] was “inactive” throughout.

On to `O=c1[nH]c(=O)c2nc3ccccc3nc2[nH]1`, for which the outcome in test [1], in test [2] and in test [4] was inactive. Moreover, the Potency result in test [3], in test [5], in test [6], in test [7] and in test [8] was “inactive” throughout.

For `O=C1NC(c2cccc([N+](=O)[O-])c2)=CCN1c1ccccc1O`, the compound was classed as inactive in test [1], in test [2] and in test [4]. Moreover, the Potency entry in test [3], in test [5], in test [6], in test [7] and in test [8] was “inactive” each time.

On to `NC1(C(=O)O)CCCCC1`, for which the compound was called inactive in test [1], in test [2] and in test [4]. The Potency result in test [3], in test [5], in test [6], in test [7] and in test [8] was “inactive” each time.

Take `Nc1ccc(N2C(=O)c3ccccc3C2=O)c(Cl)c1`: the result in test [1], in test [2] and in test [4] was inactive. The Potency entry in test [3], in test [5], in test [6], in test [7] and in test [8] was “inactive” throughout.

As to `N[C@H](C(=O)O)[C@H](O)C(=O)O`, the call in test [1], in test [2] and in test [4] was inactive. For the same compound, the Potency entry in test [3], in test [5], in test [6], in test [7] and in test [8] was “inactive” throughout.

Turning to `COc1ccccc1N1CCN(CCCNc2c(C)c(=O)n(C)c(=O)n2C)CC1`, the compound was classed as inactive in test [1], in test [2] and in test [4]. In addition, the Potency result in test [3], in test [5], in test [6], in test [7] and in test [8] was “inactive” throughout.

With `CN[C@H](CC(=O)O)C(=O)O`, the compound was called inactive in test [1], in test [2] and in test [4]. Further, the Potency result in test [3], in test [5], in test [6], in test [7] and in test [8] was “inactive” in each case.

With `O=C(O)C1=CCNCC1`, the call in test [1], in test [2] and in test [4] was inactive. For the same compound, the Potency result in test [3], in test [5], in test [6], in test [7] and in test [8] was “inactive” each time.

In the case of `Oc1cc2c(cc1O)CN(C(=S)NCCc1ccc(Cl)cc1)CCC2`, the compound was called inactive in test [1], in test [2] and in test [4]. For the same compound, the Potency result in test [3], in test [5], in test [6], in test [7] and in test [8] was “inactive” each time.

With `N[C@@H](Cc1c[nH]c2ccccc12)C(=O)O`, the outcome in test [1], in test [2] and in test [4] was inactive. Moreover, the Potency result in test [3], in test [5], in test [6], in test [7] and in test [8] was “inactive” in each case.

For `COc1cc2c(CCNC(C)=O)c[nH]c2cc1Cl`, the compound was classed as inactive in test [1], in test [2] and in test [4]. Also, the Potency result in test [3], in test [5], in test [6], in test [7] and in test [8] was “inactive” each time.

For the compound `COc1ccccc1N1CCN(CCN2C(=O)CC3(CCCC3)CC2=O)CC1`, the compound was classed as inactive in test [1], in test [2] and in test [4]. Moreover, the Potency result in test [3], in test [5], in test [6], in test [7] and in test [8] was “inactive” each time.

As for `O=c1[nH]ccc2c(O)cccc12`, the outcome in test [1], in test [2] and in test [4] was inactive. Besides, the Potency entry in test [3], in test [5], in test [6], in test [7] and in test [8] was “inactive” in each case.

Consider `CCCOC(=O)c1c(-c2ccccc2)nc(CC)c(C(=O)SCC)c1CCC`, for which the compound was called inactive in test [1], in test [2] and in test [4]. The Potency entry in test [3], in test [5], in test [6], in test [7] and in test [8] was “inactive” each time.

For `CCCCCCC/C=C\CCCCCCCCC(=O)O`, the compound was called inactive in test [1], in test [2] and in test [4]. The Potency result in test [3], in test [5], in test [6], in test [7] and in test [8] was “inactive” in each case.

Turning to `COc1ccccc1N1CCN(CCCCNC(=O)c2ccc3ccccc3c2)CC1`, the compound was called inactive in test [1], in test [2] and in test [4]. Besides, the Potency in test [3] was 11.2 µM (active). Besides, the Potency result in test [5], in test [6], in test [7] and in test [8] was “inactive” throughout.

For the compound `CCC(=O)N1CCN(C(=O)c2ccccc2)CC1`, the compound was classed as inactive in test [1], in test [2] and in test [4]. The Potency entry in test [3], in test [5], in test [6], in test [7] and in test [8] was “inactive” in each case.

For the compound `CC(C)(C=O)Cc1cc(C(C)(C)C)c(O)c(C(C)(C)C)c1`, the compound was classed as inactive in test [1], in test [2] and in test [4]. Moreover, the Potency entry in test [3], in test [5], in test [6], in test [7] and in test [8] was “inactive” each time.

As to `CCCn1c(=O)c2[nH]c(-c3ccc(S(=O)(=O)O)cc3)nc2n(CCC)c1=O`, the compound was called inactive in test [1], in test [2] and in test [4]. The Potency entry in test [3], in test [5], in test [6], in test [7] and in test [8] was “inactive” in each case.

As for `c1ccc2nc(C3=NCCN3)ccc2c1`, the call in test [1], in test [2] and in test [4] was inactive. The Potency entry in test [3], in test [5], in test [6], in test [7] and in test [8] was “inactive” in each case.

On to `O=C(O)c1cc(=O)c2ccccc2[nH]1`, for which the outcome in test [1], in test [2] and in test [4] was inactive. In addition, the Potency entry in test [3], in test [5], in test [6], in test [7] and in test [8] was “inactive” throughout.

Regarding `N#Cc1cc2nc(O)c(O)nc2cc1[N+](=O)[O-]`, the outcome in test [1], in test [2] and in test [4] was inactive. The Potency result in test [3], in test [5], in test [6], in test [7] and in test [8] was “inactive” throughout.

As to `CNCCNS(=O)(=O)c1cccc2cnccc12`, the compound was called inactive in test [1], in test [2] and in test [4]. Further, the Potency result in test [3], in test [5], in test [6], in test [7] and in test [8] was “inactive” each time.

Regarding `C=CC[C@H](N)C(=O)O`, the outcome in test [1], in test [2] and in test [4] was inactive. The Potency entry in test [3], in test [5], in test [6], in test [7] and in test [8] was “inactive” in each case.

For `C[C@@H](NC(=O)/C(C#N)=C/c1ccc(O)c(O)c1)c1ccccc1`, the compound was called inactive in test [1], in test [2] and in test [4]. The Potency entry in test [3], in test [5], in test [6], in test [7] and in test [8] was “inactive” each time.

On to `O=c1ccc2c(OCCCCc3ccccc3)c3ccoc3cc2o1`, for which the compound was classed as inactive in test [1], in test [2] and in test [4]. The Potency result in test [3], in test [5], in test [6], in test [7] and in test [8] was “inactive” each time.
